# Data reported in PubChem BioAssay (EPA / NIEHS).
# Activity calls are given as the source filed them. How the source made its calls: active means hit-call score of the fitted dose curve at least 0.9, where 1 is the maximum; inactive means score below 0.9.
# Test: CEETOX_H295R_OHPROG: CeeTox H295R High-throughput Steroidogenesis Assay for OH-Progesterone (OHPROG) (AID 2283435);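 on AC50: human adrenal H295R cells primed 48 h with 10 µM forskolin; 17alpha-hydroxyprogesterone secreted into medium measured by HPLC-MS/MS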
# Conditions: actives raise or lower the signal
# Summary of the method: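 Steps: seed H295R cells and adhere overnight; stimulate with 10 uM forskolin for 48 h; replace with chemical-containing medium (0.1% DMSO) for 48 h; extract medium with MTBE; quantify 17alpha-hydroxyprogesterone by reverse-phase C18 HPLC-MS/MS against a 7-point curve.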
SMILES,outcome,AC50
Nc1ccc(-c2ccc(N)c(Cl)c2)cc1Cl,inactive,
C[C@@H]1C[C@@H]([C@H](O)CC2CC(=O)NC(=O)C2)C(=O)[C@@H](C)C1,inactive,
C(=NC1CCCCC1)=NC1CCCCC1,inactive,
CN(CCCC(=O)c1cccnc1)N=O,inactive,
CCOP(=S)(OCC)SCCS(=O)(=O)CC,,14.9 µM (active)
C1CCC(NC2CCCCC2)CC1,inactive,
CC(C)OC(=O)Nc1ccccc1,inactive,
C=CC(=O)N(C)C,inactive,
O=C(Nc1ccc2[nH]ccc2c1)c1cc2cc(F)ccc2n1Cc1cccc(F)c1,,0.124 µM (active)
CCCCCCCCC(=O)NCc1ccc(O)c(OC)c1,inactive,
NNC(=S)NN,,50 µM (active)
CCOP(=S)(OCC)SCSP(=S)(OCC)OCC,,1.73 µM (active)

# Test: CEETOX_H295R_CORTIC: CeeTox H295R High-throughput Steroidogenesis Assay for Corticosterone (CORTIC) (AID 2283437);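 further: corticosterone secreted into medium quantified by mass spectrometry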
# Conditions: actives raise or lower the signal
# Summary of the method: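 Steps: seed H295R, adhere overnight; 10 uM forskolin 48 h; replace with chemical (0.1% DMSO) 48 h; extract medium with MTBE; quantify corticosterone by HPLC-MS/MS; score bidirectionally vs DMSO.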
row,SMILES,outcome
1,Nc1ccc(-c2ccc(N)c(Cl)c2)cc1Cl,inactive
2,CN(CCCC(=O)c1cccnc1)N=O,inactive
3,CCOP(=S)(OCC)SCCS(=O)(=O)CC,inactive
4,C1CCC(NC2CCCCC2)CC1,inactive
5,C=CC(=O)N(C)C,inactive
6,O=C(Nc1ccc2[nH]ccc2c1)c1cc2cc(F)ccc2n1Cc1cccc(F)c1,inactive
7,CCCCCCCCC(=O)NCc1ccc(O)c(OC)c1,inactive
8,CCOP(=S)(OCC)SCSP(=S)(OCC)OCC,inactive
